# Measured values reported in PubChem BioAssay AID1159580 (chemical genetic matrix, 2015).
# Values joined by “and” are separate entries in the source; they are usually repeats but may differ in a detail not shown here. Equal entries are not always repeated. The campaign covered roughly 5,500 compounds. About 2,000 (36%) were called active. Inconclusive results (about 18%) are left out. No stated cut-off is given here; in the data, active means normalized growth mostly below about 0.91 (no sharp cut-off); inconclusive means no clear call, values can overlap the other calls; inactive means mostly above about 0.92. The list shows a part of the results.
# Assay: chemical genetic growth profiling, strain panel (AID 1159580);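 further: tested at 20 µM; growth read once vehicle control cultures reached saturation at 30 °C; 1 = growth at the plate median or of vehicle wells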
# Settings: S. cerevisiae deletion strains, growth OD
smiles,measurement,setting,value
CC1(C)C=Cc2cc3ccc(=O)oc3cc2O1,normalized growth,"locus YAL013W, strain DEP1, stronger effect = lower value",0.986 (inactive)
same,normalized growth,"locus YAL021C, strain ccr4, stronger effect = lower value",0.987 (inactive)
same,normalized growth,"locus YAL026C, strain drs2, stronger effect = lower value",0.963 (inactive)
same,normalized growth,"locus YAL030W, strain snc1, stronger effect = lower value",0.934 (inactive)
same,normalized growth,"locus YBL061C, strain skt5, stronger effect = lower value",0.972 (inactive)
same,normalized growth,"locus YBR009C, strain hhf1, stronger effect = lower value",0.875 (active)
same,normalized growth,"locus YBR021W, strain FUR4, stronger effect = lower value",0.95 (inactive)
same,normalized growth,"locus YBR023C, strain chs3, stronger effect = lower value",0.912 (active)
same,normalized growth,"locus YBR171W, strain sec66, stronger effect = lower value",0.945 (inactive)
same,normalized growth,"locus YBR229C, strain ROT2, stronger effect = lower value",0.995 (inactive)
same,normalized growth,"locus YBR231C, strain swc5, stronger effect = lower value",0.958 (inactive)
same,normalized growth,"locus YBR279W, strain paf1, stronger effect = lower value",0.973 (inactive)
same,normalized growth,"locus YCL011C, strain gbp2, stronger effect = lower value",0.865 (active)
same,normalized growth,"locus YCL016C, strain dcc1, stronger effect = lower value",0.891 (active)
same,normalized growth,"locus YCL029C, strain bik1, stronger effect = lower value",0.967 (inactive)
same,normalized growth,"locus YCL069W, strain vba3, stronger effect = lower value",0.915 (active)
same,normalized growth,"locus YCR088W, strain abp1, stronger effect = lower value",0.927 (inactive)
same,normalized growth,"locus YDL005C, strain med2, stronger effect = lower value",0.96 (inactive)
same,normalized growth,"locus YDL035C, strain GPR1, stronger effect = lower value",0.984 (inactive)
same,normalized growth,"locus YDL040C, strain nat1, stronger effect = lower value",0.962 (inactive)
same,normalized growth,"locus YDL074C, strain BRE1, stronger effect = lower value",0.919 (inactive)
same,normalized growth,"locus YDL101C, strain DUN1, stronger effect = lower value",0.987 (inactive)
same,normalized growth,"locus YDL134C, strain PPH21, stronger effect = lower value",0.947 (inactive)
same,normalized growth,"locus YDL185W, strain tfp1, stronger effect = lower value",0.975 (inactive)
same,normalized growth,"locus YDL192W, strain arf1, stronger effect = lower value",0.958 (inactive)
same,normalized growth,"locus YDR001C, strain nth1, stronger effect = lower value",0.906 (active)
same,normalized growth,"locus YDR069C, strain doa4, stronger effect = lower value",0.958 (inactive)
same,normalized growth,"locus YDR101C, strain arx1, stronger effect = lower value",0.93 (inactive)
same,normalized growth,"locus YDR137W, strain rgp1, stronger effect = lower value",0.849 (inactive)
same,normalized growth,"locus YDR159W, strain sac3, stronger effect = lower value",0.959 (inactive)
same,normalized growth,"locus YDR162C, strain NBP2, stronger effect = lower value",0.976 (inactive)
same,normalized growth,"locus YDR195W, strain ref2",1.07 (inactive)
same,normalized growth,"locus YDR297W, strain sur2, stronger effect = lower value",0.965 (inactive)
same,normalized growth,"locus YDR318W, strain mcm21, stronger effect = lower value",0.935 (inactive)
same,normalized growth,"locus YDR334W, strain swr1, stronger effect = lower value",0.943 (inactive)
same,normalized growth,"locus YDR335W, strain msn5, stronger effect = lower value",0.919 (inactive)
same,normalized growth,"locus YDR388W, stronger effect = lower value",0.971 (inactive)
same,normalized growth,"locus YDR392W, strain spt3, stronger effect = lower value",0.58 (active)
same,normalized growth,"locus YDR502C, strain sam2, stronger effect = lower value",0.914 (active)
same,normalized growth,"locus YEL003W, strain gim4, stronger effect = lower value",0.951 (inactive)
same,normalized growth,"locus YEL037C, strain rad23, stronger effect = lower value",0.95 (inactive)
same,normalized growth,"locus YEL061C, strain CIN8 (second series), stronger effect = lower value",0.931 (inactive)
same,normalized growth,"locus YEL061C, strain CIN8, stronger effect = lower value",0.993 (inactive)
same,normalized growth,"locus YER015W, strain faa2, stronger effect = lower value",0.919 (active)
same,normalized growth,"locus YER016W, strain bim1, stronger effect = lower value",0.965 (inactive)
same,normalized growth,"locus YER110C, stronger effect = lower value",0.96 (inactive)
same,normalized growth,"locus YER111C, strain swi4, stronger effect = lower value",0.958 (inactive)
same,normalized growth,"locus YER155C, strain BEM2 (second series), stronger effect = lower value",0.565 (active)
same,normalized growth,"locus YER155C, strain BEM2, stronger effect = lower value",0.973 (inactive)
same,normalized growth,"locus YER167W, strain BCK2, stronger effect = lower value",0.952 (inactive)
same,normalized growth,"locus YFR010W, strain ubp6, stronger effect = lower value",0.951 (inactive)
same,normalized growth,"locus YGL078C, strain dbp3, stronger effect = lower value",0.968 (inactive)
same,normalized growth,"locus YGL086W, strain mad1, stronger effect = lower value",0.916 (active)
same,normalized growth,"locus YGL167C, strain pmr1, stronger effect = lower value",0.953 (inactive)
same,normalized growth,"locus YGL173C, strain kem1, stronger effect = lower value",0.949 (inactive)
same,normalized growth,"locus YGL227W, strain vid30, stronger effect = lower value",0.934 (inactive)
same,normalized growth,"locus YGL240W, strain doc1, stronger effect = lower value",0.863 (active)
same,normalized growth,"locus YGL248W, strain PDE1, stronger effect = lower value",0.941 (inactive)
same,normalized growth,"locus YGL253W, strain hxk2, stronger effect = lower value",0.971 (inactive)
same,normalized growth,"locus YGR078C, strain PAC10, stronger effect = lower value",0.944 (inactive)
same,normalized growth,"locus YGR135W, strain pre9, stronger effect = lower value",0.907 (inactive)
same,normalized growth,"locus YGR252W, strain gcn5, stronger effect = lower value",0.818 (inactive)
same,normalized growth,"locus YHR013C, strain ard1, stronger effect = lower value",0.865 (inactive)
same,normalized growth,"locus YHR027C, strain rpn1, stronger effect = lower value",0.953 (inactive)
same,normalized growth,"locus YHR030C, strain SLT2, stronger effect = lower value",0.984 (inactive) and 0.846 (active)
same,normalized growth,"locus YHR079C, strain IRE1 (second series), stronger effect = lower value",0.962 (inactive)
same,normalized growth,"locus YHR079C, strain IRE1, stronger effect = lower value",0.818 (active)
same,normalized growth,"locus YHR094C, strain hxt1, stronger effect = lower value",0.964 (inactive)
same,normalized growth,"locus YHR129C, strain ARP1, stronger effect = lower value",0.978 (inactive)
same,normalized growth,"locus YHR142W, strain chs7, stronger effect = lower value",0.834 (active)
same,normalized growth,"locus YHR200W, strain rpn10, stronger effect = lower value",0.954 (inactive)
same,normalized growth,"locus YIL066C, strain RNR3, stronger effect = lower value",0.993 (inactive)
same,normalized growth,"locus YIL073C, strain SPO22, stronger effect = lower value",0.908 (inactive)
same,normalized growth,"locus YIL125W, strain kgd1, stronger effect = lower value",0.935 (inactive)
same,normalized growth,"locus YIR030C, strain dcg1, stronger effect = lower value",0.962 (inactive)
same,normalized growth,"locus YJL092W, strain hpr5, stronger effect = lower value",0.921 (inactive)
same,normalized growth,"locus YJL095W, strain BCK1 (second series), stronger effect = lower value",0.96 (inactive)
same,normalized growth,"locus YJL095W, strain BCK1, stronger effect = lower value",0.901 (inactive) and 0.867 (active)
same,normalized growth,"locus YJL115W, strain asf1, stronger effect = lower value",0.921 (inactive)
same,normalized growth,"locus YJL129C, strain trk1, stronger effect = lower value",0.778 (active)
same,normalized growth,"locus YJL134W, strain LCB3, stronger effect = lower value",0.991 (inactive)
same,normalized growth,"locus YJL154C, strain vps35, stronger effect = lower value",0.933 (inactive)
same,normalized growth,"locus YJL164C, strain tpk1, stronger effect = lower value",0.9 (active)
same,normalized growth,"locus YJL166W, strain qcr8, stronger effect = lower value",0.896 (active)
same,normalized growth,"locus YJL168C, strain set2, stronger effect = lower value",0.976 (inactive)
same,normalized growth,"locus YJL187C, strain SWE1 (second series), stronger effect = lower value",0.959 (inactive)
same,normalized growth,"locus YJL187C, strain SWE1, stronger effect = lower value",0.968 (inactive)
same,normalized growth,"locus YJR043C, strain POL32, stronger effect = lower value",0.972 (inactive)
